# Publication PMC8136818, “Evolving origin-of-transfer sequences on staphylococcal conjugative and mobilizable plasmids—who’s mimicking whom?”
# B1: ossA408-1 (dsDNA)
# DNA 1: ATATAGGCGCCTAATA
# DNA 2: TATTAGGCGCCTATAT
# B2: ossA408-15 (dsDNA)
# DNA 1: TTATAGGCGCCTAAAA
# DNA 2: TTTTAGGCGCCTATAA
# B3: ossA408-7 (dsDNA)
# DNA 1: TTATAGCCGCCTAATA
# DNA 2: TATTAGGCGGCTATAA
# B4: ossASep (dsDNA)
# DNA 1: TTTGCATACATTTAAA
# DNA 2: TTAAATGTATGCAAA
# B5: ossA408-5 (dsDNA)
# DNA 1: TTATTGGCGCCTAATA
# DNA 2: TATTAGGCGCCAATAA
# B6: ossA408-12 (dsDNA)
# DNA 1: TTATAGGCGCCAAATA
# DNA 2: TATTTGGCGCCTATAA
# B7: ossA408-13 (dsDNA)
# DNA 1: TTATAGGCGCCTTATA
# DNA 2: TATAAGGCGCCTATAA
# B8: ossA408-14 (dsDNA)
# DNA 1: TTATAGGCGCCTATTA
# DNA 2: TAATAGGCGCCTATAA
# B9: ossA408-3 (dsDNA)
# DNA 1: TTTTAGGCGCCTAATA
# DNA 2: TATTAGGCGCCTAAAA
# B10: ossA408 G6C (dsDNA)
# DNA 1: TTATACGCGCCTAATA
# DNA 2: TATTAGGCGCGTATAA
# B11: ossA408-2 (dsDNA)
# DNA 1: TAATAGGCGCCTAATA
# DNA 2: TATTAGGCGCCTATTA
# B12: ossA408-10 (dsDNA)
# DNA 1: TTATAGGCGGCTAATA
# DNA 2: TATTAGCCGCCTATAA
# B13: ossA408-16 (dsDNA)
# DNA 1: TTATAGGCGCCTAATT
# DNA 2: AATTAGGCGCCTATAA
# B14: ossB49 (dsDNA)
# DNA 1: CCGATGATAGCAAATT
# DNA 2: AATTTGCTATCATCGG
# B15: ossBSep (dsDNA)
# DNA 1: TAAATGTATGCATATT
# DNA 2: AATATGCATACATTTA
# B16: ossA408-9 (dsDNA)
# DNA 1: TTATAGGCCCCTAATA
# DNA 2: TATTAGGGGCCTATAA
# B17: OT408 For/Rev_18 (dsDNA)
# DNA 1: TAATAGGTGGCAAATTTCCCTTATGCTCTT
# DNA 2: AAGAGCATAAGGGAAATTTGCCACCTATTA
# B18: ossA408-8 (dsDNA)
# DNA 1: TTATAGGGGCCTAATA
# DNA 2: TATTAGGCCCCTATAA
# B19: ossA408 C11G (dsDNA)
# DNA 1: TTATAGGCGCGTAATA
# DNA 2: TATTACGCGCCTATAA
# B20: ossA408-4 (dsDNA)
# DNA 1: TTAAAGGCGCCTAATA
# DNA 2: TATTAGGCGCCTTTAA
# Columns and labels:
# SmpO408 = biological target: T1, SmpO408 (Staphylococcus aureus M0408); assay: SPR (ReDCaT); 300 mM NaCl; 10 mM HEPES, 3 mM EDTA, 0.05% Tween 20, NaCl 150 mM (SmpO49 screens), 300 mM (SmpO45, SmpO408, SmpOUNa screens) or 250 mM (Table S4); pH and temperature not stated; protein 1 uM; high values mean tight binding; conditions: protein: recombinant; tags: His6-TEV, cleaved; chain copies: 4
# T1 chain: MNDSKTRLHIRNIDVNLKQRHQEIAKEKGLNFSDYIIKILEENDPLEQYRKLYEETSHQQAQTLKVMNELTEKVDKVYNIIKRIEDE
# Summary of the method: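 Tag-cleaved protein, expressed in E. coli BL21(DE3)pLysS and purified by nickel-affinity and size-exclusion chromatography, was screened on a Biacore T200 SA chip by reusable DNA capture. OriT oligonucleotides were captured at 1 μM on Fc2, with a control linker on Fc1. Protein at 1 μM was injected at 30 μl/min (60 s contact, 60 s dissociation) in 10 mM HEPES, 300 mM NaCl, 3 mM EDTA, 0.05% Tween 20. DNA binding is reported as %Rmax.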
# SmpOSep = biological target: T2, SmpOSep (Staphylococcus epidermidis VCU120); assay: SPR (ReDCaT); 250 mM NaCl; 10 mM HEPES, 3 mM EDTA, 0.05% Tween 20, NaCl 150 mM (SmpO49 screens), 300 mM (SmpO45, SmpO408, SmpOUNa screens) or 250 mM (Table S4); pH and temperature not stated; protein 1 uM; high values mean tight binding; conditions: protein: recombinant; tags: His6-TEV, cleaved; chain copies: 4
# T2 chain: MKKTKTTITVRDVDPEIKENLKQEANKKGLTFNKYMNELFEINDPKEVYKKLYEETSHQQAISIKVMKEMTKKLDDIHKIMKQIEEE
binder,measurement,setting,value
B1,binding signal,SmpO408,67.4 ± 2.06 %Rmax
B2,binding signal,SmpO408,63 ± 1.28 %Rmax
B3,binding signal,SmpO408,49.8 ± 2.35 %Rmax
B4,binding signal,SmpOSep,18.8 %Rmax
B5,binding signal,SmpO408,67.9 ± 1.54 %Rmax
B6,binding signal,SmpO408,68.3 ± 1.07 %Rmax
B7,binding signal,SmpO408,63.9 ± 1.66 %Rmax
B8,binding signal,SmpO408,63 ± 0.997 %Rmax
B9,binding signal,SmpO408,64.4 ± 1.7 %Rmax
B10,binding signal,SmpO408,35.5 ± 2.44 %Rmax
B11,binding signal,SmpO408,65.7 ± 2.04 %Rmax
B12,binding signal,SmpO408,48.1 ± 2.02 %Rmax
B13,binding signal,SmpO408,65.1 ± 0.98 %Rmax
B14,binding signal,SmpOSep,0.6 %Rmax
B15,binding signal,SmpOSep,16.5 %Rmax
B16,binding signal,SmpO408,6.86 ± 1.04 %Rmax
B17,binding signal,SmpO408,60.1 %Rmax
B18,binding signal,SmpO408,7.62 ± 1.09 %Rmax
B19,binding signal,SmpO408,34.5 ± 1.85 %Rmax
B20,binding signal,SmpO408,69 ± 1.82 %Rmax
